The values that follow come from publication PMC5998130.

This experiment addresses Smad nuclear-interacting protein 1 (UniProt Q8TAD8). Description: mass-spectrometry hit list; affinity purification or IP with mass spectrometry.

Consider “DNA-directed RNA polymerase II subunit RPB1, P24928”, for which the “listed as a hit” value is “yes”.
